PubChem BioAssay AID485313 (National Center for Advancing Translational Sciences (NCATS), 2010)
In all, about 320,000 compounds went through this assay and about 7,600 (2.4%) were called active. Another 3% or so got no clear call; they are omitted. The full list was thinned out, with actives kept by preference. A number with no mark means an inactive call. Calls come from the whole dose curve; as a rule, active = well fitted activation curve with a large enough effect; inconclusive = small, poorly fitted or top-dose-only effect; inactive = no such curve, though single readings can be large or run the other way.

Assay: qHTS Assay for NPC1 Promoter Activators; note: nearly all actives have a fitted effect of over 60% in size; for activation: % of control where 0% means no effect
Conditions: Huh7 NPC1 promoter luciferase reporter, 24 h; series mostly up to 9.22 µM; activation: at the top concentration
Text: NIH Chemical Genomics Center [NCGC] NIH Molecular Libraries Probe Production centers Network [MLPCN] MLPCN Grant: MH089375-01A1 Assay Submitter (PI): Yiannis A. Ioannou NCGC Assay Overview: Niemann Pick Type C (NPC) is a rare neurodegenerative lipidosis that is characterized by lipid storage in the endosomal/lysosomal system. Treatment modalities for this devastating disease are currently non-existent due to the severe obstacles associated with accessing the central nervous system with proteins or genes. The majority of mutations causing NPC disease are missense mutations that are distributed throughout the length of the NPC1 protein, with the most prevalent being the I1061T allele. Although NPC1 mutant proteins may be functional, they are typically trapped in the ER due to misfolding. […] We have developed and optimized a cell based luciferase reporter assay in 1536 well format for the identification of up-regulators of the mutant NPC1 promoter.
The NPC1 promoter is cloned in front of the luciferase reporter gene, therefore NPC promoter activation results in luciferase expression. Frozen stock of the NPC1 promoter transfected Huh7 cells were obtained from the laboratory of Dr. Yiannis Ioannou (The Mount Sinai School of Medicine, New York, NY). Cells were propagated and maintained at NCGC in medium containing RPMI-1640 supplemented with 10% FBS, 2mM L-glutamine, and 50ug/ml penicillin/streptomycin. Cells were harvested in and plated for assays in OP-MEM I reduced-serum medium supplemented with 10% FBS. The Amplite luciferase reporter gene assay kit was purchased from ABD Bioquest and prepared/stored according to manufacturers recommendations. qHTS Assay Setup: 1.#Dispensed 5ul of Huh7 cells stably expressing NPC1-luciferase at a density of 1500 cells per well 1536-well plates. 2.#Incubate cells at 37C, 5% CO2, and 95% humidity for 2 hours. 3.#Transferred 23nl per well of compound in DMSO solution. 4.#Incubated at 37C, 5% CO2, and 95% humidity for 24 hours. 5.#Dispensed 3ul per well of Amplite reagent(ABD Bioquest) per well. 6.#Incubate at ambient for 10 minutes. 7.#Read using the luminescence protocol on the ViewLux plate reader (Perkin Elmer).
Potency is the fitted concentration of half-maximal effect.

| SMILES | activation | Potency |
| --- | --- | --- |
| CC1(C)C(c2cccs2)=[N+]([O-])C2(CCCCC2=O)N1O (centres undefined) | -4.25% |  |
| CSc1ccc(Cl)c(C(=O)OCC(=O)N2CCNC2=O)c1 | -0.987% |  |
| Cc1ccc(NC(=O)CCNC(=O)c2ccc([N+](=O)[O-])cc2)cc1S(=O)(=O)N1CCOCC1 | -0.724% |  |
| CC(C)NC(=O)N1CCN(c2ccncc2S(=O)(=O)N2CCCCC2)CC1 | -6.15% |  |
| CC(=O)CCC(=O)c1ccc2ccccc2c1 | 8.66% |  |
| O=C(NCCc1ccc(F)cc1)c1ccc(S(=O)(=O)N2CCCCC2)cc1 | -0.529% |  |
| CCOC(=O)c1ccc(NC(=S)Nc2cc(C)cc(C)n2)cc1 | -5.29% |  |
| O=C(Cn1nnc(-c2ccccc2)n1)NC(=O)NC1CCCC1 | -1.17% |  |
| CCOC(=O)CSc1nnc(-c2cccc(Br)c2)o1 | -1.59% |  |
| Cc1ccc(NC(=O)COC(=O)CN2CCCCCC2=O)c(C)c1 | -4.74% |  |
| CC(C)c1ccc(C(=O)NCCCc2ccccc2)cc1 |  | 2820 nM (active) |
| Nc1ccc(-c2nnc(-c3ccccc3)o2)cc1 |  | 3160 nM (active) |
| Cc1nc(Cl)cc(N/N=C/c2ccccc2)n1 | 10.4% |  |
| CCCNS(=O)(=O)c1ccc(CCC(=O)NCc2cccnc2)cc1 | -2.07% |  |
| CC(=O)Nc1ccc(SC[C@H](Cc2ccccc2)N2CC[C@@H](C)CCC2=O)cc1 | -0.0057% |  |
| COc1ccc2nc(C)cc(Nc3cccc(C(=O)O)c3)c2c1 | -5.14% |  |
| Cc1ccc(NC(=O)C(c2ccccc2)N2CCN(C(=O)c3ccco3)CC2)cc1 (centres undefined) | -1.36% |  |
| CCOc1ccc(/C(O)=C2\C(=O)C(=O)N(c3ccc(OC)cc3)C2c2ccccc2[N+](=O)[O-])cc1 (centres undefined) |  | 398 nM (active) |
| CCn1c(SCC(=O)Nc2ccc3c(c2)OCCO3)nnc1-c1ccncc1 | -7.41% |  |
| CCOc1ccc(NC(=S)N2CCC(NC(=O)c3ccccc3)CC2)cc1 | -3.36% |  |
| COc1ccc(-c2nc(SCC(=O)N3CCCC3)n[nH]2)cc1 | -1.33% |  |
| O=C(COC(=O)CCCN1C(=O)c2cccc3cccc(c23)C1=O)NC1CCS(=O)(=O)C1 (centres undefined) | 0.283% |  |
| O=C(COC(=O)c1ccc2ncsc2c1)Nc1ccc(Cl)cc1 | 1.42% [at 1.84 µM] |  |
| O=C(CCNC(=O)c1ccc([N+](=O)[O-])cc1)NC1CCCCC1 | -0.237% |  |
| CC(C)c1cc(C(N)=O)c(NC(=O)c2cccc(COc3ccc(Br)cc3)c2)s1 |  | 2820 nM (active) |

| SMILES | activation | Potency |
| --- | --- | --- |
| CCC1CCC2(CC1)NC(=O)N(CC(=O)Nc1ccc(OC)cc1)C2=O (centres undefined) | -1.13% |  |
| Cc1ccc(CN2CC(C(=O)NNC(=O)Cn3ccc(C(F)(F)F)n3)CC2=O)cc1 (centres undefined) | -1.82% |  |
| Cc1ccccc1-c1cc(C(=O)NCC2CC2)n(CC2CC(c3cccnc3)=NO2)n1 (centres undefined) | -0.342% |  |
| O=C(Nc1ccc(Br)cn1)c1ccc([N+](=O)[O-])cc1Cl |  | 2000 nM (active) |
| O=C(c1ccc(Br)o1)N(c1ccccn1)C1CCCCC1 | 0.227% |  |
| O=C(Nc1ccccc1)c1cc2ccccc2[nH]1 |  | 3980 nM (active) |
| Cc1ccc(OCC(=O)Nc2ccccc2C(=O)NC2CC2)cc1 | 0.788% |  |
| Cn1c(N)c(C(=O)COC(=O)/C=C/c2cccc(C(F)(F)F)c2)c(=O)n(C)c1=O | 0.0298% |  |
| O=C(CN1C(=O)CCS(=O)(=O)c2ccccc21)NCc1ccc(F)cc1 | 9.64% |  |
| O=[N+]([O-])c1ccc2nc(-c3ccccn3)[nH]c2c1 |  | 1580 nM (active) |
| Cc1ccc(C(=O)O/N=C(\N)c2ccccn2)cc1Cl |  | 1580 nM (active) |
| COc1ccccc1OCC(=O)OCc1cc(-c2ccco2)on1 | -0.0859% |  |
| O=C(NCc1cccnc1)C(=O)Nc1nc(-c2ccccc2)cs1 | 26.3% |  |
| COc1ccc(S(=O)(=O)N2CCC(C(=O)N3CCCC3)CC2)cc1C | -2.33% |  |
| CCCCCOC(=O)NCCOC(=O)Nc1ccc(C(=O)OCC)cc1 | -4.44% |  |
| Cc1nc2ccccc2cc1C(=O)N/N=C/c1ccc([N+](=O)[O-])cc1 | -3.83% |  |
| CC1CCCC(C)N1C(=O)COC(=O)COc1ccccc1C#N (centres undefined) | 0.305% |  |
| CCC(=O)Nc1ccc(C(=O)NNC(=O)c2ccc(Cl)cc2)cc1 | 0.232% |  |
| COc1cccc(C2=CC(=O)C[C@H](c3ccc(OC)c(OC)c3)C2)c1 | 0.572% |  |
| CN(C)CCN=c1cc(-c2ccccc2)oc2ccc(Cl)cc12 |  | 2820 nM (active) |
| O=C(NCCSc1ncc(-c2ccccc2)[nH]1)c1ccco1 | 15.1% |  |
| CCc1cccc(NC(=O)COC(=O)c2cc(=O)c3ccccc3o2)c1 | -1.37% |  |
| CC(C)n1ncc2c(C(=O)Nc3ccc(CC#N)cc3)cc(C3CC3)nc21 | 2.63% |  |
| Cc1cccc(C(=O)c2cccc(C)c2)c1 | -0.639% |  |
